PubChem BioAssay AID1159580 (chemical genetic matrix, 2015)
About 2,000 (36%) of roughly 5,500 compounds were called active. Inconclusive results (about 18%) are left out. No stated cut-off is given here; in the data, active means normalized growth mostly below about 0.91 (no sharp cut-off); inconclusive means no clear call, values can overlap the other calls; inactive means mostly above about 0.92. Some of the results follow.

Assay: chemical genetic growth profiling, strain panel (AID 1159580);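 further: tested at 20 µM; growth read once vehicle control cultures reached saturation at 30 °C; 1 = growth at the plate median or of vehicle wells; lower values mean less growth of the strain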
Conditions: S. cerevisiae deletion strains, growth OD
[1] = locus YBR229C, strain ROT2, active compounds read low
[2] = locus YCL061C, strain MRC1, active compounds read low
[3] = locus YDL101C, strain DUN1, active compounds read low
[4] = locus YEL061C, strain CIN8, active compounds read low
[5] = locus YHR030C, strain SLT2, active compounds read low
[6] = locus YJR075W, strain HOC1, active compounds read low
[7] = locus YLR039C, strain RIC1, active compounds read low
[8] = locus YMR307W, strain GAS1, active compounds read low
[9] = locus YPL241C, strain CIN2, active compounds read low

Measured: normalized growth

N#C/C(=C\N(CCS(=O)(=O)c1ccc(Cl)cc1)Cc1cccs1)S(=O)(=O)c1ccc(Cl)cc1
inactive: locus YAL013W, strain DEP1, active compounds read low 0.999 | [1] 1.01 | [2] 1.02 | [3] 1 | locus YDR150W, strain NUM1, active compounds read low 1.08 | [4] 0.973 | locus YGR078C, strain PAC10, active compounds read low 1.01 | [5] 1.05 | locus YHR087W, strain rtc3, active compounds read low 1.01 | locus YJR043C, strain POL32, active compounds read low 1.03 | [6] 1.04 | locus YKL190W, strain CNB1, active compounds read low 0.987 | [7] 1.06 | locus YLR058C, strain SHM2 (second series), active compounds read low 1 | locus YLR085C, strain ARP6, active compounds read low 0.943 | locus YLR262C, strain YPT6, active compounds read low 1.06 | locus YML094W, strain GIM5, active compounds read low 0.981 | locus YMR219W, strain ESC1, active compounds read low 1 | locus YMR263W, strain SAP30, active compounds read low 1.09 | [8] 1.08 | locus YNL153C, strain GIM3, active compounds read low 1.03 | locus YNL298W, strain CLA4 (second series), active compounds read low 0.947 | locus YNL322C, strain KRE1, active compounds read low 0.996 | locus YNR030W, strain Alg12, active compounds read low 1 | locus YPL055C, strain LGE1, active compounds read low 1.13 | [9] 0.981 | locus YPR135W, strain CTF4, active compounds read low 1.19

COc1c2c(cc3c1OCO3)C13C=C[C@H](OC)CC1N(C2)CC3O (stereo not given in full)
inactive: locus YAL021C, strain ccr4, active compounds read low 0.966 | locus YAL026C, strain drs2, active compounds read low 0.976 | locus YAL030W, strain snc1, active compounds read low 0.996 | locus YBL061C, strain skt5, active compounds read low 0.984 | locus YBR009C, strain hhf1, active compounds read low 1 | locus YBR021W, strain FUR4, active compounds read low 1.06 | locus YBR023C, strain chs3, active compounds read low 0.981 | locus YBR171W, strain sec66, active compounds read low 1 | [1] 1 | locus YBR231C, strain swc5, active compounds read low 1 | locus YBR279W, strain paf1, active compounds read low 0.963 | locus YCL011C, strain gbp2, active compounds read low 0.969 | locus YCL016C, strain dcc1, active compounds read low 0.955 | locus YCL029C, strain bik1, active compounds read low 0.981 | [2] 0.979 | locus YCL069W, strain vba3, active compounds read low 0.991 | locus YCR088W, strain abp1, active compounds read low 0.991 | locus YDL005C, strain med2, active compounds read low 0.976 | locus YDL035C, strain GPR1, active compounds read low 1.03 | locus YDL040C, strain nat1, active compounds read low 1 | locus YDL074C, strain BRE1, active compounds read low 1.01 | [3] 0.985 | locus YDL185W, strain tfp1, active compounds read low 0.961 | locus YDL192W, strain arf1, active compounds read low 0.986 | locus YDR001C, strain nth1, active compounds read low 0.988 | locus YDR069C, strain doa4, active compounds read low 0.963 | locus YDR101C, strain arx1, active compounds read low 1.01 | locus YDR137W, strain rgp1, active compounds read low 0.953 | locus YDR159W, strain sac3, active compounds read low 0.968 | locus YDR162C, strain NBP2, active compounds read low 0.99 | locus YDR195W, strain ref2 0.966 | locus YDR297W, strain sur2, active compounds read low 0.976 | locus YDR318W, strain mcm21, active compounds read low 0.989 | locus YDR334W, strain swr1, active compounds read low 0.978 | locus YDR335W, strain msn5, active compounds read low 0.972 | locus YDR388W, active compounds read low 0.983 | locus YDR392W, strain spt3, active compounds read low 0.915 | locus YDR502C, strain sam2, active compounds read low 0.988 | locus YEL003W, strain gim4, active compounds read low 1 | locus YEL037C, strain rad23, active compounds read low 0.983 | locus YEL061C, strain CIN8 (second series), active compounds read low 0.984 | [4] 1 | locus YER015W, strain faa2, active compounds read low 0.972 | locus YER016W, strain bim1, active compounds read low 0.975 | locus YER110C, active compounds read low 0.97 | locus YER111C, strain swi4, active compounds read low 0.977 | locus YER155C, strain BEM2 (second series), active compounds read low 1.05 | locus YER155C, strain BEM2, active compounds read low 0.997 | locus YER167W, strain BCK2, active compounds read low 0.998 | locus YFR010W, strain ubp6, active compounds read low 1.02 | locus YGL078C, strain dbp3, active compounds read low 0.975 | locus YGL086W, strain mad1, active compounds read low 1 | locus YGL167C, strain pmr1, active compounds read low 0.999 | locus YGL173C, strain kem1, active compounds read low 1.01 | locus YGL227W, strain vid30, active compounds read low 0.987 | locus YGL240W, strain doc1, active compounds read low 1.04 | locus YGL248W, strain PDE1, active compounds read low 0.999 | locus YGL253W, strain hxk2, active compounds read low 0.963 | locus YGR135W, strain pre9, active compounds read low 0.972 | locus YGR252W, strain gcn5, active compounds read low 1.08 | locus YHR013C, strain ard1, active compounds read low 0.956 | locus YHR027C, strain rpn1, active compounds read low 0.989 | [5] 0.986 | locus YHR079C, strain IRE1 (second series), active compounds read low 0.986 | locus YHR094C, strain hxt1, active compounds read low 0.978 | locus YHR129C, strain ARP1, active compounds read low 0.994 | locus YHR142W, strain chs7, active compounds read low 0.951 | locus YHR200W, strain rpn10, active compounds read low 0.992 | locus YIL066C, strain RNR3, active compounds read low 1 | locus YIL073C, strain SPO22, active compounds read low 0.94 | locus YIL125W, strain kgd1, active compounds read low 0.984 | locus YIR030C, strain dcg1, active compounds read low 0.97 | locus YJL092W, strain hpr5, active compounds read low 0.982 | locus YJL095W, strain BCK1 (second series), active compounds read low 0.972 | locus YJL095W, strain BCK1, active compounds read low 0.975 | locus YJL115W, strain asf1, active compounds read low 0.957 | locus YJL129C, strain trk1, active compounds read low 0.95 | locus YJL134W, strain LCB3, active compounds read low 0.99 | locus YJL154C, strain vps35, active compounds read low 0.977 | locus YJL164C, strain tpk1, active compounds read low 1.02 | locus YJL166W, strain qcr8, active compounds read low 0.989 | locus YJL168C, strain set2, active compounds read low 0.985 | locus YJL187C, strain SWE1 (second series), active compounds read low 0.98 | locus YJL187C, strain SWE1, active compounds read low 0.987 | [6] 1 | locus YKL009W, strain mrt4, active compounds read low 0.992 | locus YKL068W, active compounds read low 0.98 | locus YKL085W, strain MDH1 (second series), active compounds read low 1 | locus YKL085W, strain MDH1, active compounds read low 1 | locus YKL160W, strain elf1, active compounds read low 0.95 | locus YKR001C, strain vps1, active compounds read low 0.99 | locus YKR026C, strain gcn3, active compounds read low 0.993 | locus YKR091W, strain srl3, active compounds read low 0.978 | locus YLL001W, strain dnm1, active compounds read low 0.996 | locus YLL026W, active compounds read low 0.98 | locus YLL041C, strain sdh2, active compounds read low 0.98 | locus YLR027C, strain aat2, active compounds read low 0.996 | [7] 1 | locus YLR058C, strain SHM2, active compounds read low 0.994 | locus YLR102C, strain apc9, active compounds read low 0.988 | locus YLR221C, strain rsa3, active compounds read low 1.04 | locus YLR258W, strain gsy2, active compounds read low 0.981 | locus YLR262C, strain YPT6 (second series), active compounds read low 1 | locus YLR268W, strain sec22, active compounds read low 1.02 | locus YLR320W, strain mms22, active compounds read low 1.02 | locus YLR342W, strain FKS1 (second series), active compounds read low 1.08 | locus YLR342W, strain FKS1, active compounds read low 0.988 | locus YLR357W, strain rsc2, active compounds read low 0.981 | locus YLR370C, strain arc18, active compounds read low 0.971 | locus YLR371W, strain rom2, active compounds read low 0.957 | locus YLR384C, strain iki3, active compounds read low 0.978 | locus YLR418C, strain cdc73, active compounds read low 1.01 | locus YML016C, strain PPZ1, active compounds read low 0.999 | locus YML032C, strain rad52, active compounds read low 1 | locus YML120C, strain ndi1, active compounds read low 1 | locus YML124C, strain tub3, active compounds read low 0.982 | locus YMR058W, strain fet3, active compounds read low 0.979 | locus YMR078C, strain ctf18, active compounds read low 0.967 | locus YMR125W, strain sto1, active compounds read low 0.98 | locus YMR129W, active compounds read low 0.965 | locus YMR205C, strain PFK2, active compounds read low 1.02 | locus YMR223W, strain ubp8, active compounds read low 0.986 | locus YMR231W, strain pep5, active compounds read low 0.993 | [8] 1.23 | locus YNL067W, strain RPL9B, active compounds read low 0.974 | locus YNL071W, strain lat1, active compounds read low 0.993 | locus YNL128W, strain TEP1, active compounds read low 0.985 | locus YNL209W, strain ssb2, active compounds read low 0.963 | locus YNL233W, strain BNI4, active compounds read low 1.01 | locus YNL248C, strain rpa49, active compounds read low 0.938 | locus YNL250W, strain rad50, active compounds read low 0.983 | locus YNL271C, strain bni1, active compounds read low 0.992 | locus YNL298W, strain CLA4, active compounds read low 0.985 | locus YNL307C, strain MCK1, active compounds read low 0.991 | locus YNL322C, strain KRE1 (second series), active compounds read low 0.983 | locus YNR049C, strain mso1, active compounds read low 0.954 | locus YNR052C, strain pop2, active compounds read low 0.977 | locus YOL012C, strain htz1 0.827 | locus YOL147C, strain pex11, active compounds read low 0.983 | locus YOR001W, strain rrp6, active compounds read low 1.05 | locus YOR061W, strain CKA2, active compounds read low 0.993 | locus YOR069W, strain VPS5, active compounds read low 0.986 | locus YOR070C, strain gyp1, active compounds read low 0.974 | locus YOR080W, strain dia2, active compounds read low 0.964 | locus YOR083W, strain WHI5, active compounds read low 0.928 | locus YOR106W, strain vam3, active compounds read low 0.957 | locus YOR136W, strain idh2, active compounds read low 0.992 | locus YOR144C, strain elg1, active compounds read low 0.99 | locus YOR184W, strain ser1, active compounds read low 1.04 | locus YOR265W, strain rbl2, active compounds read low 0.99 | locus YOR270C, strain vph1, active compounds read low 0.973 | locus YOR290C, strain snf2, active compounds read low 0.956 | locus YOR316C, strain cot1, active compounds read low 0.983 | locus YPL051W, strain arl3, active compounds read low 0.963 | locus YPL078C, strain atp4, active compounds read low 0.96 | locus YPL106C, strain sse1, active compounds read low 0.984 | locus YPL240C, strain hsp82, active compounds read low 0.992 | [9] 0.988 | locus YPR119W, strain clb2, active compounds read low 0.981 | locus YPR141C, strain kar3, active compounds read low 0.968 | locus YPR163C, strain tif3, active compounds read low 0.996 | locus YPR167C, strain met16, active compounds read low 0.981 | strain wtn01, active compounds read low 1.01
